# This is one part of a sample in which hits are shown more often than they occur.
# Dicer inh = blocks human Dicer maturation of pre-miR-21; z-score at 25 µM; Q9UPY3; cat-ELCCA pre-miR-21 Dicer processing, chemiluminescence; hits give high values; 47,000 tested, 6% active; in the data active = z-score above about 3, passing the limit was not always enough;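 note: higher signal means more uncleaved substrate so more Dicer inhibition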
# Numbers stand for hits; . = inactive.
SMILES,Dicer inh
CCOC(=O)N1CCN(S(=O)(=O)c2ccc3c(c2)OCCO3)CC1,.
O=C1CCC(=O)N1CNc1cc(C(F)(F)F)cc(C(F)(F)F)c1,3.85
Oc1ccc2ncccc2c1C(Nc1ccccn1)c1ccc(Br)cc1 (configuration not stated),.
COC(=O)C(=C(C)C)c1ccc(N(C)C)cc1,.
Cc1ccc(S(=O)(=O)c2c(C)cc(C)cc2C)cc1,.
CCOc1ccc(C2c3c(oc4ccccc4c3=O)C(=O)N2c2ccc(C)cn2)cc1OCC (configuration not stated),.
Cc1nnc(NC(=O)CSc2nnc3c(n2)[nH]c2ccccc23)s1,.
Oc1ccc(F)cc1-c1ccnc2cc(-c3ccc(Cl)cc3)nn12,4
O=C(CC1(O)C(=O)N(Cc2ccccc2)c2ccc(Br)cc21)c1ccccn1 (configuration not stated),.
O=C1CSC(=O)N1c1ccc(Cl)cc1,.
CCOC(=O)C1=C(C)Nc2nc3ccccc3n2C1c1cccc(C)c1 (configuration not stated),.
CC(C)(C)c1ccc(Cn2c(CCCO)nc3ccccc32)cc1,.
Cc1ccc(-c2nnc(SCC(=O)c3c(C)[nH]c4ccccc34)o2)cc1,.
O=c1[nH]nc(SCCS(=O)(=O)c2ccc(Cl)cc2Cl)n1-c1ccc2c(c1)OCCO2,.
Cc1cc(NC(=O)Nc2cc(C(F)(F)F)cc(C(F)(F)F)c2)nn1-c1ccccc1,.
C#CC(C)(C)NS(=O)(=O)c1ccc(Oc2c(Cl)cccc2[N+](=O)[O-])cc1,.
COC(=O)Cc1nc(NC(=O)c2nc(-c3ccccc3)oc2C)sc1C,.
COc1ccc(C(C[N+](=O)[O-])Sc2ccc(N)cc2)cc1 (configuration not stated),.
Nc1nc(-c2cccc3ccccc23)cs1,.
CSC1=N/C(=C\c2ccc(Cl)cc2)C(=O)N1CCOc1ccc(Cl)cc1,3.6
CC(=O)Nc1ccc(-n2sc3c(c2=S)-c2cccc(C)c2NC3(C)C)cc1,.
c1ccc(CN2CCC(c3cccs3)=N2)cc1,.
CC(c1ccccc1)c1nnc(N)s1 (configuration not stated),.
C=CCN(CC=C)Cc1c(C)[nH]c2ccc(Br)cc2c1=O,.
CCCCCn1c(C2CC(=O)N(c3ccccc3)C2)nc2ccccc21 (configuration not stated),5.3
SMILES,Dicer inh
Cc1ccc(S(=O)(=O)NCc2ccc3c(c2)OCO3)cc1C,.
O=C1CSC(=Nc2c(Cl)cccc2Cl)N1CCc1ccccc1,.
Cc1ccc(-c2coc3cc4oc(=O)c5ccccc5c4cc23)cc1,.
COC(OC)c1[nH]c(=S)ncc1C(=O)O,.
CC1CC(=O)N(c2ccc(F)cc2F)C(=O)C1,.
N#CC(=C1SCCS1)c1ccc(Cl)cc1,4.7
Cc1ccc(CN2C(=O)c3oc4ccc(F)cc4c(=O)c3C2c2ccc(O)cc2)cc1 (configuration not stated),.
Cc1ccc(O)c(-c2ccnc3cc(-c4ccccc4)nn23)c1,.
CCOC(=O)N1CCN(C(=O)N2c3ccccc3Sc3ccccc32)CC1,4.7
CCn1c(C)nc2cc(S(=O)(=O)NC)ccc21,.
CCCNc1nc2c(c(=O)n(C)c(=O)n2C)n1CCC,.
CCN(CC)C(=O)Cn1cc(C(=O)C2CC2)c2ccccc21,4.1
NNC(=O)CN1C(=O)CSc2ccc(C(F)(F)F)cc21,6.23
CCc1ccc(CC)c(S(=O)(=O)Nc2ccc3oc(=O)sc3c2)c1,7.82
CC(C)OC(=O)CSc1nnc(-c2ccc(Br)cc2)o1,.
CC(=N\Nc1c(Cl)cc(Cl)cc1Cl)/C(=N\O)C(=O)Nc1ccccc1,3
N[C@@H](Cc1ccc(O)c(O)c1)C(=O)O,.
O=C(NCc1cccs1)c1cc2nc(-c3cccs3)cc(C(F)(F)F)n2n1,.
Cc1ccc(Nc2nc(C(F)(F)F)cs2)cc1,.
Nc1ccc(CCc2nc3ccccc3o2)cc1,6.6
O=C(Nc1nccs1)C1COc2ccccc2O1 (configuration not stated),.
CC(C)N(CCC#N)C(=S)Nc1ccc(S(=O)(=O)N2CCCCC2)cc1,.
COc1cc2c(cc1OC)C(c1ccc(F)cc1)C1=C(CC(C)(C)CC1=O)N2 (configuration not stated),.
O=[N+]([O-])c1ccsc1Sc1cccs1,.
CC1c2ccsc2CCN1S(C)(=O)=O (configuration not stated),.
SMILES,Dicer inh
COc1ccc(-c2cc(-c3ccccc3O)[nH]n2)cc1,4.58
CC(=O)C1C(=O)CC(c2ccc(Cl)cc2)CC1=O (configuration not stated),.
CN1CCN(C(=O)CCC(=O)O)CC1,.
Cc1ccc(C2=NN3C(C2)c2ccccc2OC3c2ccncc2)cc1 (configuration not stated),6.9
COC(=O)/C(C#N)=C/c1ccc(SC)s1,.
CC(C)=N/N=C1/N=C(c2ccc(Cl)cc2)CS1,5.2
O=c1sc(-c2ccccc2)ncc1-c1ccccc1,.
COc1cc(-c2cc3c(c(N)c2C#N)c(=O)oc2ccccc23)cc(OC)c1OC,3.7
COc1ccc2c(c1)-c1c(sn(-c3ccccc3OC)c1=S)C(C)(C)N2,6.6
C=CCn1c2ccccc2c2nnc(SCC(=O)Nc3ncc([N+](=O)[O-])s3)nc21,.
COc1ccc(-c2noc(CSc3nc(N)c(-c4ccccc4)c(=O)[nH]3)n2)cc1,3.91
CCOC(=O)c1c(C)c(C)n(CC2CC2)c1NC(=O)c1ccc(Cl)cc1,.
O=C(NCc1ccccc1)c1sc2sccc2c1Cl,.
O=C1C2C3c4ccccc4C(c4ccccc43)C2C(=O)N1c1ccccc1 (configuration not stated),.
COc1ccc(CNCc2ccc3c(c2)OCO3)cc1OC,.
CCCOc1ccc(C2C(C(=O)OC(C)C)=C(C)Nc3nc4ccccc4n32)cc1 (configuration not stated),.
CCOc1cc(C2Nc3ccc4ccccc4c3C3=C2C(=O)CCC3)ccc1O (configuration not stated),.
Cn1c(=O)[nH]c(=O)c2c1ncn2Cc1ccccc1F,.
CCn1c(SCC(=O)O)nc2cc(Cl)ccc21,.
CCN(CC)c1ccc2c(c1)OC(N)=C(C#N)C2c1cccc(OC)c1 (configuration not stated),.
O=c1ccc(-c2ccc(F)cc2)nn1-c1ccc([N+](=O)[O-])cc1,.
COc1ccc2c(c1)CCc1sc(NC(=O)c3cc(C)on3)nc1-2,.
CC1CN=C(SCc2ccc(Cl)cc2)N1 (configuration not stated),.
CC(C)S(=O)(=O)c1cnc(-c2ccc(Cl)cc2)nc1N,.
O=C(Nc1nc2n(n1)C(c1ccc(F)cc1)C=C(c1ccccc1)N2)c1cccs1 (configuration not stated),.
CC(C)CN(CC(C)C)CC(O)Cn1cnc2c1c(=O)n(C)c(=O)n2C (configuration not stated),.
O=C1CS/C(=N\N=C\c2c(Cl)cccc2Cl)N1,.
Clc1ccc2nc(-c3ccco3)cc(-c3ccccc3)c2c1,.
CN1CCN(C(c2ccccc2)c2ccc(Cl)cc2)CC1 (configuration not stated),.
Cn1nc(C(F)(F)F)cc1-c1ccc(/C=C(\C#N)S(=O)(=O)c2ccc(C(F)(F)F)cn2)s1,.
